Our source for the z-score values is PubChem BioAssay AID1508600 (Functional Genomics Laboratory (NCATS/FGL), 2020).

Screen size: about 53,000 sequences; about 3,700 (7%) were called active.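 Rule for the calls: active = gene knockdowns whose robust z-score for IL-1 alpha signal is at least 2 or at most -2, so actives lie on both sides; inactive = the rest.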 Only a selection was taken, and actives are over-represented in it overall.

This experiment can be described thus: Components of the Cytosolic LPS Sensing Pathway: Gene Identification via Genome-wide siRNA Screen.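 Note: robust z of the log signal after scaling to non-targeting control siRNA wells of the plate.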 To be noted: RAW264.7 macrophages, IL-1a HTRF, actives lie on both sides, screened at 100 nM (by protocol), cells primed 5 h with Pam3CSK4 first. An outline of the steps:
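Cells (RAW264.7, 1×10^4 per well) were transfected with siRNA at 100 nM and cultured 48h at 37 degrees C. Pam3CSK4 was added for 5 hours; LipidA transfection followed for 24 hour. IL-1a was then measured by HTRF.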
(In general: TR-FRET usually uses a lanthanide donor and a delayed reading to cut background.)
With GGCAGAUACUUCUCUGGAGTT against Sdc4, the z-score is -0.498 (inactive).
For CCCGGAAUAAGACAAUUUCTT against Olfr788, the z-score is 0.282 (inactive).
Next, GGUGGAUAUUGAUAUCAAGTT against Fga: 3.31 (active).
Next, GGGCCAAUUCUGAAACUUGTT against Il1f5: 0.669 (inactive); GCUAAUAUGCCACUGCCCGTT against Pls3: 1.55 (inactive); GGAAGCUAUAUAUCAAGAATT against Tcea1: 0.69 (inactive).
Next, CCUCUCAUGUAUCCUGUGATT against Olfr292: -0.205 (inactive).
Take GGCAAACCGACAGACUUCUTT against Riok1: the z-score was -0.033 (inactive).
Next, CAAUGACAGCAGAUGACGUTT against Crabp2: 0.0834 (inactive); GCUAUCAAAGCUAAUACAUTT against Mrps9: 3.41 (active).
Take CCAUAUGAUAAGCAUAAGCTT against Zfp449: the z-score was 0.149 (inactive).
Next, GCAAAAUGGUUCCUUUGGATT against Sec24c: -0.396 (inactive); CCCUAGAUGGCCGAAAUAUTT against Dazap1: -1.47 (inactive); GGGAAGAAAAUGAAAGGUUTT against Cdk5rap2: -1.14 (inactive).
Next, GGACAAGGCCAAGCUAUAATT against Cntnap2: -1.47 (inactive); GGUCUAGAGUUACCAUUCATT against Aqp9: -0.954 (inactive); CCCACAAAUUAAAGUCCGCTT against Cldn16: 0.926 (inactive).
Next, GCUUCUGCUUGUUCGCUAGTT against Usp17ld: 2.7 (active).
As to GCCUUGUUGUGUUGGCUUATT against Olfr1111, the z-score is 0.549 (inactive).
Next, GCUAGAAGCUUUCUAUUCUTT against Hsph1: 1.68 (inactive); GGCUUUCUCCAAGCUAUAUTT against Tdgf1: -1.83 (inactive).
Turning to GGAUAAUGGUUUAAAACUCTT against Bmt2, the z-score is -1.34 (inactive).
Next, CGGACACACUUUGUUAUUATT against 4833420G17Rik: 0.198 (inactive).
As for CCGGUUCACUGCUUGACCUTT against Wbp1, the z-score was 0.87 (inactive).
For GGUUCAGCUUUUCAUCAGUTT against Cops3, the z-score is 1.37 (inactive).
For the sequence AUUCAUUGGGAAAAAUUAUTT against Olfr127, the z-score is -2.38 (active).
Next, GGAUGUGUCGGGAAAUGCUTT against Frmd5: -1.7 (inactive).
For CGAGCAAGCUUCUACAUACTT against AI182371, the z-score was 0.438 (inactive).
For GGCGUGAAGAAGUUUGAUGTT against Pklr, the z-score was -0.431 (inactive).
Next, CCUGAGUCAGAUUCAUUUATT against Pten: 0.292 (inactive).
Next, GGACAUCGAAGUCCAACACTT against Plekhm1: -0.501 (inactive); GCCAGUCCUGAUAGCAUCATT against Rhox6: -3.2 (active); CCAAGCCUCCAAUGGUCAGTT against Stat6: -0.623 (inactive).
Next, AACACGGCUCUAGCCAAUCTT against Ypel4: -1.25 (inactive); GGCUCAAAAGUCUUGGGACTT against Hells: 0.31 (inactive).
With “GGUAGACAAGAUCAUCGGATT against Dsc3”, the z-score was 0.711 (inactive).
Next, GCCACAGGAUGCUAGCAAATT against Bex2: 0.282 (inactive).
Next, GGAACUUGGUAUUUAGAUCTT against Rhot2: 0.295 (inactive); GGUGGCUGAAGAUGUGACUTT against Ttyh1: -3.46 (active); GCCGUAUUCAUUAAUAAAGTT against Ash1l: 0.0753 (inactive).
Take CCUCUGCUACUCUUAUUGUTT against Ttn: the z-score was -0.523 (inactive).
Next, GGAUCCUCUUGAUCAAGCUTT against Vps53: -0.891 (inactive); GGUUGCAUCACAGCGUAUATT against Phlpp1: 0.759 (inactive).
Next, GCAGUUGGGUUGGUAACUATT against Ash1l: 0.101 (inactive); GGUGGAGAAAAAUGCAACATT against Clnk: -0.429 (inactive).
For the sequence GGUACAAGGUCAUCAUGAGTT against Olfr1341, the z-score is -2.85 (active).
Next, GGAUUAGCCUGGUCCUUUUTT against Dusp14: 0.989 (inactive); CCUGGUGCUUCGUAAUUACTT against Cyp11a1: -1.03 (inactive); CCUAGACAUCAGUAAUGCGTT against Zbtb17: -0.43 (inactive).
Next, CCCAAUGUUUCUAAUCAUGTT against Arhgap12: 0.306 (inactive); GGAGCUUUGAAGAGACUGGTT against Olfr117: -2.32 (active); CGUCAAUGAAUUCGACUCUTT against Pnlip: 0.348 (inactive).
Next, CGCCAUAGUUGGUUUUGUUTT against Scamp4: 1.2 (inactive); GGCACAUGAGACAGCUUUUTT against Tmem160: 0.0311 (inactive); GGAAGAAAAAUAUGCUUUCTT against Pls3: 2.7 (active).
With GCCCGCUCUCGGAUUUUGATT against Htr1b, the z-score was 1.5 (inactive).
Next, GGAAGUUGACAAAAUAGUGTT against Dlgap5: 0.389 (inactive); GGAAGUCAACCGAGUCUUCTT against Sp140: 0.011 (inactive).
Next, GCGAAUGUAGUGUAUUAUGTT against Prkd1: 0.259 (inactive); GCAAAUCAUGACUAUUGUATT against Atat1: 0.00079 (inactive); GGCUGUCAGUGUUUACAGGTT against Srd5a1: -0.247 (inactive).
Next, GGACCAGCUGAUCUCAGUATT against Olfr418: -1.94 (inactive); CGCUCUAGGAAAACAAUGUTT against Klb: -0.614 (inactive); GGUUCCUUUAACUUUGGUUTT against A730089K16Rik: 2.18 (active).
On to GGGAGAAAAAGGCAUUUUUTT against Them5, for which the z-score is 0.46 (inactive).
Next, GGAAGCACUCAGUGCUCUGTT against Igfbp6: 2.06 (active); GGAGGAGAGAUGGUAAUCCTT against Olfr729: -0.185 (inactive); GGCAGUAUUGACUCCUACCTT against 6430548M08Rik: -0.973 (inactive).
Turning to GGAAACAAGGAUAUUCUUUTT against Fanca, the z-score is 0.859 (inactive).
With GGUAAAAGCUGUUUGAGAGTT against Smim3, the z-score is -3.43 (active).
As for GCUGCUUAAGUACAUCAGATT against Grm4, the z-score was -0.401 (inactive).
Next, GCAGUGAAGUCCAAGUUAGTT against Pold3: -0.456 (inactive); GGAGGAGACUAAAGAAAAUTT against Myf6: -1.53 (inactive); GGUCAAACUGAAGAAGGAGTT against Slc7a7: -1.24 (inactive).
Next, GCUUUCAGUGAGGUACAAGTT against Gm4425: -1.25 (inactive); GGAUGAGAACAGCAACCAGTT against Bcl7b: -2.22 (active).
With GGGACUGGAACAAUAGAGGTT against BC030500, the z-score was 0.626 (inactive).
As for GCAAACUCGGACUUUCAAATT against Lamtor3, the z-score is 0.443 (inactive).
Next, GGCUAAUACAUAAAGUAGUTT against 4930515G01Rik: 0.452 (inactive).
Next, GCCCAUUAAUGCGUAUUUUTT against Mettl2: 1.22 (inactive).
Turning to GGCAGAGUUUGAAAAGAUCTT against Parp16, the z-score is -1.42 (inactive).
Next, GGAAUUUUACCUUUUGGAUTT against Tm9sf3: 0.408 (inactive); GGAAGACUGGUACACAUAATT against Tmem43: -2.32 (active); GCAUACGAUAUCACCAUAUTT against Dsg1a: 0.173 (inactive).
Turning to GCAGGAGUCAAAUUUUCUATT against Nemp1, the z-score is -0.795 (inactive).
Next, GCUAUUGCCUUAGAUCCAUTT against Lrp6: 0.384 (inactive); GGCUUAAAUGCGUUCUACATT against Slc25a3: 0.0986 (inactive).
Next, GGAACACAGAGGUAAAAGGTT against Olfr446: -2.66 (active); GGCACUUUGUGGCAAAUCUTT against Pcdhb1: 0.742 (inactive); GGAAAGCAGGACAAAAGGCTT against Mettl18: 0.346 (inactive).
As to GUACCUCAGAGCUCUGCAUTT against Helt, the z-score is -0.292 (inactive).
Next, GGAAAGUCCUUCAUCAGCATT against Cep120: -2.91 (active); GGCAUCUGAGUGAUAUAAATT against Dcps: 0.109 (inactive).
With GGUCAUCCGAGAUUUCACCTT against Elavl3, the z-score is -0.944 (inactive).
Next, GCCAACCUUCAAGGAAUAUTT against Cyp2b10: 1.4 (inactive); GGAUGCUGACAAAAAUAUCTT against Iars: 0.447 (inactive).
With CGCACCUUUCUUUGGAAUGTT against Rab1b, the z-score is 1.72 (inactive).
Next, GGUGAAAUCCAGGAGUUUUTT against Rnd3: 2.02 (active); GGGUAUAUUUCCUUCCAGCTT against Dock4: -0.105 (inactive).
Next, GGGACUUUGUAAACAGUUUTT against Eci2: 1.61 (inactive); GCUACUCUUAUUCUACUUCTT against Slc29a3: 0.145 (inactive).
Next, GGGAAAUUUCUCUACAUCUTT against Npas1: 2.2 (active); GUGUUUCCUUGUUAAGAUUTT against Bloc1s4: -0.841 (inactive).
GCUAAGGCUUGGAAUGACATT against Maged1: the z-score was -0.105 (inactive).
Consider GGAUGACAUUUCAGUGUGGTT against Matn4, for which the z-score is 0.561 (inactive).
With GGUUGGUGAACUUGGAGGUTT against Hspa1a, the z-score was 1.41 (inactive).
Next, GGGAAAAGAAAGUACCUACTT against Zcchc10: 2.26 (active).
